Measured values taken from ChEMBL document CHEMBL4513142, “CO-ADD screening of Indiana University - Purdue University Indianapolis (USA) compounds”.
Several values for one entry are separate records, joined by “and”; a condition that tells them apart may be missing. Equal values may be shown once. Entries with a potency or affinity are not part of this list.

Key:
Klebsiella pneumoniae = conditions: Concentration 32 ug.mL-1, ASSAY_TEST Inhibition of Bacterial Growth, detection method Absorption (OD600), MEDIA CAMHB, plate type 384well, NBS, CORNING #3640, time 18 hr
Candida albicans = conditions: 32 ug/mL
Cryptococcus neoformans = conditions: Concentration 32 ug.mL-1, ASSAY_TEST Inhibition of Fungal Growth, detection method Resazurin, Absorption (OD600-OD570), plate type 384well, NBS, CORNING #3640

Structure (SMILES)	Inhibition (Klebsiella pneumoniae; 32 ug/mL)	Inhibition (Candida albicans)	Inhibition (Cryptococcus neoformans; 32 ug/mL)	Inhibition (Klebsiella pneumoniae)	Inhibition (Cryptococcus neoformans)
C[C@H](NC(=O)c1ccccc1Cl)C(=O)O	-1.23% and -3.38%	4.87% and 8.5%	-5.22% and -11.03%		
CCCNC(=O)C(Cc1ccccc1)NC(=O)c1ccc(F)cc1 (stereo not given)		2.91%		15.24%	-7.35%
[C-]#[N+]c1ccc(C(=O)NC(CC=C)C(=O)NCCC)cc1 (stereo not given)		3.05%		4.31%	-8.98%
Cc1ccc(C(=O)NC(Cc2ccccc2C#N)C(=O)O)cc1 (stereo not given)	10.82% and 9.51%		-6.48% and -6.82%		
NC(Cc1ccccc1F)C(=O)O.O=C(O)C(F)(F)F (stereo not given)	-4.61% and -3.52%	2.11% and 3.25%	-7.08% and 0.99%		
NC(=O)[C@H](Cc1ccccc1)NC(=O)c1cccnc1	15.19% and 20.47%	6.63% and 4.08%	-3.63% and -8.29%		
CC(C)[C@H](NC(=O)c1cccc(C(F)(F)F)c1)C(=O)O	-0.42% and 3.74%	7.7% and 10.5%	-6.26% and -6.2%		
O=C(Cc1cccc(Br)c1)N[C@@H](Cc1ccccc1)C(=O)O	7.39% and -2.64%		-5.52% and -8.87%		
[C-]#[N+]c1ccc(C(=O)NC(CC#C)C(=O)NCCC)cc1 (stereo not given)		4.37%		15.5%	-8.61%
NC(Cc1ccc(F)c(F)c1)C(=O)O.O=C(O)C(F)(F)F (stereo not given)	7.21% and 5.15%	1.67% and -0.02%	-13.22% and -14.09%		
CC(C)C[C@H](NC(=O)c1cccnc1)C(N)=O	3.3% and -1.43%		-4.01% and -5.8%		
